Assay results reported in PubChem BioAssay AID1159580 (chemical genetic matrix, 2015).
Where “and” joins values, the source holds several entries; their conditions need not be identical. Equal values may be shown once. Hit rate of the full screen: of about 5,500 compounds, about 2,000 (36%) were called active. About 18% were inconclusive and are not listed. Rule as the data show it: active = normalized growth mostly below about 0.91 (no sharp cut-off); inconclusive = no clear call, values can overlap the other calls; inactive = mostly above about 0.92. This is one part of the list.

Test: chemical genetic growth profiling, strain panel (AID 1159580);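 also: tested at 20 µM; growth read once vehicle control cultures reached saturation at 30 °C; 1 = growth at the plate median or of vehicle wells; lower values mean less growth of the strain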
Settings: growth OD

Measured: normalized growth

CC(C)C(=O)Nc1ccc([N+](=O)[O-])c(C(F)(F)F)c1
active: S. cerevisiae deletion strains, locus YKR001C, strain vps1, active compounds read low 0.837
inactive: S. cerevisiae deletion strains, locus YKL009W, strain mrt4, active compounds read low 0.984 | S. cerevisiae deletion strains, locus YKL068W, active compounds read low 0.984 | S. cerevisiae deletion strains, locus YKL085W, strain MDH1 (second series), active compounds read low 0.987 | S. cerevisiae deletion strains, locus YKL085W, strain MDH1, active compounds read low 0.987 | S. cerevisiae deletion strains, locus YKL160W, strain elf1, active compounds read low 1 | S. cerevisiae deletion strains, locus YKL190W, strain CNB1, active compounds read low 0.992 | S. cerevisiae deletion strains, locus YKR026C, strain gcn3, active compounds read low 1.01 | S. cerevisiae deletion strains, locus YKR091W, strain srl3, active compounds read low 1.01 | S. cerevisiae deletion strains, locus YLL001W, strain dnm1, active compounds read low 1.03 | S. cerevisiae deletion strains, locus YLL026W, active compounds read low 1.02 | S. cerevisiae deletion strains, locus YLL041C, strain sdh2, active compounds read low 1.01 | S. cerevisiae deletion strains, locus YLR027C, strain aat2, active compounds read low 1.02 | S. cerevisiae deletion strains, locus YLR039C, strain RIC1, active compounds read low 0.826 | S. cerevisiae deletion strains, locus YLR058C, strain SHM2, active compounds read low 0.99 | S. cerevisiae deletion strains, locus YLR102C, strain apc9, active compounds read low 0.968 | S. cerevisiae deletion strains, locus YLR113W, strain HOG1, active compounds read low 0.93 | S. cerevisiae deletion strains, locus YLR221C, strain rsa3, active compounds read low 1.04 | S. cerevisiae deletion strains, locus YLR258W, strain gsy2, active compounds read low 1.02 | S. cerevisiae deletion strains, locus YLR262C, strain YPT6 (second series), active compounds read low 1.01 | S. cerevisiae deletion strains, locus YLR262C, strain YPT6, active compounds read low 0.899 | S. cerevisiae deletion strains, locus YLR268W, strain sec22, active compounds read low 0.96 | S. cerevisiae deletion strains, locus YLR320W, strain mms22, active compounds read low 1.03 | S. cerevisiae deletion strains, locus YLR330W, strain CHS5, active compounds read low 0.987 | S. cerevisiae deletion strains, locus YLR342W, strain FKS1 (second series), active compounds read low 0.96 | S. cerevisiae deletion strains, locus YLR342W, strain FKS1, active compounds read low 1.01 | S. cerevisiae deletion strains, locus YLR357W, strain rsc2, active compounds read low 1.09 | S. cerevisiae deletion strains, locus YLR370C, strain arc18, active compounds read low 1.03 | S. cerevisiae deletion strains, locus YLR371W, strain rom2, active compounds read low 0.974 | S. cerevisiae deletion strains, locus YLR384C, strain iki3, active compounds read low 1.03 | S. cerevisiae deletion strains, locus YLR418C, strain cdc73, active compounds read low 0.896 | S. cerevisiae deletion strains, locus YML016C, strain PPZ1, active compounds read low 0.981 | S. cerevisiae deletion strains, locus YML032C, strain rad52, active compounds read low 0.974 | S. cerevisiae deletion strains, locus YML120C, strain ndi1, active compounds read low 1.01 | S. cerevisiae deletion strains, locus YML124C, strain tub3, active compounds read low 0.972 | S. cerevisiae deletion strains, locus YMR058W, strain fet3, active compounds read low 1.03 | S. cerevisiae deletion strains, locus YMR078C, strain ctf18, active compounds read low 0.976 | S. cerevisiae deletion strains, locus YMR125W, strain sto1, active compounds read low 1.03 | S. cerevisiae deletion strains, locus YMR129W, active compounds read low 1.02 | S. cerevisiae deletion strains, locus YMR205C, strain PFK2, active compounds read low 1.02 | S. cerevisiae deletion strains, locus YMR223W, strain ubp8, active compounds read low 0.982 | S. cerevisiae deletion strains, locus YMR231W, strain pep5, active compounds read low 1.03 | S. cerevisiae deletion strains, locus YMR263W, strain SAP30, active compounds read low 0.982 and 1 | S. cerevisiae deletion strains, locus YMR307W, strain GAS1, active compounds read low 0.832 | S. cerevisiae deletion strains, locus YNL067W, strain RPL9B, active compounds read low 0.99 | S. cerevisiae deletion strains, locus YNL071W, strain lat1, active compounds read low 1.02 | S. cerevisiae deletion strains, locus YNL128W, strain TEP1, active compounds read low 1.01 | S. cerevisiae deletion strains, locus YNL153C, strain GIM3, active compounds read low 0.99 and 0.977 | S. cerevisiae deletion strains, locus YNL175C, strain NOP13, active compounds read low 0.977 | S. cerevisiae deletion strains, locus YNL183C, strain NPR1, active compounds read low 0.91 | S. cerevisiae deletion strains, locus YNL197C, strain WHI3, active compounds read low 0.968 | S. cerevisiae deletion strains, locus YNL209W, strain ssb2, active compounds read low 1.01 | S. cerevisiae deletion strains, locus YNL224C, strain SQS1, active compounds read low 0.96 | S. cerevisiae deletion strains, locus YNL233W, strain BNI4, active compounds read low 0.955 | S. cerevisiae deletion strains, locus YNL248C, strain rpa49, active compounds read low 1.06 | S. cerevisiae deletion strains, locus YNL250W, strain rad50, active compounds read low 0.989 | S. cerevisiae deletion strains, locus YNL271C, strain bni1, active compounds read low 0.975 | S. cerevisiae deletion strains, locus YNL298W, strain CLA4, active compounds read low 0.978 | S. cerevisiae deletion strains, locus YNL307C, strain MCK1, active compounds read low 0.958 | S. cerevisiae deletion strains, locus YNL322C, strain KRE1 (second series), active compounds read low 1.02 | S. cerevisiae deletion strains, locus YNL322C, strain KRE1, active compounds read low 0.997 and 1.04 | S. cerevisiae deletion strains, locus YNR049C, strain mso1, active compounds read low 1.02 | S. cerevisiae deletion strains, locus YNR052C, strain pop2, active compounds read low 0.978 | S. cerevisiae deletion strains, locus YOL006C, strain TOP1, active compounds read low 0.851 | S. cerevisiae deletion strains, locus YOL012C, strain htz1 1.09 | S. cerevisiae deletion strains, locus YOL147C, strain pex11, active compounds read low 0.978 | S. cerevisiae deletion strains, locus YOR001W, strain rrp6, active compounds read low 1.05 | S. cerevisiae deletion strains, locus YOR061W, strain CKA2, active compounds read low 0.987 | S. cerevisiae deletion strains, locus YOR069W, strain VPS5, active compounds read low 0.99 | S. cerevisiae deletion strains, locus YOR070C, strain gyp1, active compounds read low 1 | S. cerevisiae deletion strains, locus YOR080W, strain dia2, active compounds read low 1.03 | S. cerevisiae deletion strains, locus YOR083W, strain WHI5 (second series), active compounds read low 0.9 | S. cerevisiae deletion strains, locus YOR083W, strain WHI5, active compounds read low 0.999 | S. cerevisiae deletion strains, locus YOR106W, strain vam3, active compounds read low 1.04 | S. cerevisiae deletion strains, locus YOR136W, strain idh2, active compounds read low 0.981 | S. cerevisiae deletion strains, locus YOR144C, strain elg1, active compounds read low 0.966 | S. cerevisiae deletion strains, locus YOR184W, strain ser1, active compounds read low 0.939 | S. cerevisiae deletion strains, locus YOR231W, strain MKK1, active compounds read low 0.952 | S. cerevisiae deletion strains, locus YOR265W, strain rbl2, active compounds read low 1 | S. cerevisiae deletion strains, locus YOR270C, strain vph1, active compounds read low 1.03 | S. cerevisiae deletion strains, locus YOR290C, strain snf2, active compounds read low 1.02 | S. cerevisiae deletion strains, locus YOR316C, strain cot1, active compounds read low 0.977 | S. cerevisiae deletion strains, locus YPL051W, strain arl3, active compounds read low 1 | S. cerevisiae deletion strains, locus YPL055C, strain LGE1, active compounds read low 0.953 and 1.01 | S. cerevisiae deletion strains, locus YPL078C, strain atp4, active compounds read low 1 | S. cerevisiae deletion strains, locus YPL106C, strain sse1, active compounds read low 1.01 | S. cerevisiae deletion strains, locus YPL240C, strain hsp82, active compounds read low 1 | S. cerevisiae deletion strains, locus YPL241C, strain CIN2, active compounds read low 0.985 and 1 | S. cerevisiae deletion strains, locus YPL256C, strain CLN2, active compounds read low 0.991 | S. cerevisiae deletion strains, locus YPR119W, strain clb2, active compounds read low 0.973 | S. cerevisiae deletion strains, locus YPR141C, strain kar3, active compounds read low 0.98 | S. cerevisiae deletion strains, locus YPR163C, strain tif3, active compounds read low 0.987 | S. cerevisiae deletion strains, locus YPR167C, strain met16, active compounds read low 0.984 | S. cerevisiae deletion strains, strain wtn01, active compounds read low 0.954 | S. cerevisiae strains, strain wild type, active compounds read low 0.986
